PubChem BioAssay (EPA / NIEHS)
Results filed as inconclusive are left out. Activity calls are given as the source filed them. How the source made its calls, unless noted: active means hit-call score of the fitted dose curve at least 0.9, where 1 is the maximum; inactive means score below 0.9.

Experiments:
[1] = read-out: Intercellular Adhesion Molecule 1 (ICAM1), ICAM1 (gene 3383); test: BSK_3C_ICAM1: BioMAP Diversity Plus: 3C Assay for Intercellular Adhesion Molecule 1 (ICAM1) Biomarker Activity (AID 2283003); details: primary human endothelial cells (HUVEC); actives raise or lower the signal
Procedure, shortened: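 ELISA readout of ICAM1 in human umbilical vein endothelial cells in the 3C system, taken 24 h post-dose. Gain or loss of signal versus DMSO was fitted in both directions, with SRB total-protein staining run in parallel.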

[2] = BSK_3C_Proliferation: Cell Proliferation Assessment in the BioMAP Diversity Plus: 3C Assay (AID 2283006); details: primary human endothelial cells (HUVEC);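 on AC50: potency may reflect either rise or fall in cell number versus DMSO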
Procedure, shortened: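 Proliferation as total protein: sulforhodamine B (0.1%) stain of TCA-fixed subconfluent human umbilical vein endothelial cells, absorbance 560 nm, 48 h after dosing. Activity fitted in both directions against DMSO baseline.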

[3] = target: Peroxisome proliferator-activated receptor gamma (Homo sapiens) (UniProt P37231); test: ATG_PPARg_TRANS: Attagene TRANS-FACTORIAL HepG2 Assay for human Peroxisome Proliferator-activated Receptor-gamma (PPARg) (AID 2283007; active means hit-call score of the fitted dose curve at least 0.9, where 1 is the maximum)
Sequence of Peroxisome proliferator-activated receptor gamma (Homo sapiens) (P37231 whole entry, looked up, the tested form may be a part): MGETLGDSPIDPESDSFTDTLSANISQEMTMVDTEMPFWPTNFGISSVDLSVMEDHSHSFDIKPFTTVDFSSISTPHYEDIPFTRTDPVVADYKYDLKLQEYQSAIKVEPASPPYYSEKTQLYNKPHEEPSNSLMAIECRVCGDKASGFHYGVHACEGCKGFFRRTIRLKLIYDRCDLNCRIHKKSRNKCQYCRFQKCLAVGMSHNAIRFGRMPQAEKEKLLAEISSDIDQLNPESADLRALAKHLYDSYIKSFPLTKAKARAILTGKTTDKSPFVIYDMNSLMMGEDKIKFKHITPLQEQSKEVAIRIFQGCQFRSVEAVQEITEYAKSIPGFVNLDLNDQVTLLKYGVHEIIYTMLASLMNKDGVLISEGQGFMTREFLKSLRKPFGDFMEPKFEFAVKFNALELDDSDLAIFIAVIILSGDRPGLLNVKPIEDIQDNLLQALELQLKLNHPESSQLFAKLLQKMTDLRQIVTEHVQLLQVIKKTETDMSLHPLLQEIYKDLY
Procedure, shortened: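 Transient transfection of HepG2 with GAL4-UAS-driven reporter units; chemical dosing 24 h; total RNA → oligo(dT) RT → PCR with reporter primers → 6-FAM primer extension → HpaI digest 2 h 37 C → capillary electrophoresis. Positive direction vs DMSO.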

[4] = target: Nuclear receptor subfamily 1 group I member 2 (Homo sapiens) (UniProt O75469); test: ATG_PXR_TRANS: Attagene TRANS-FACTORIAL HepG2 Assay for human Pregnane X Receptor (PXR) (AID 2283008; active means hit-call score of the fitted dose curve at least 0.9, where 1 is the maximum)
Sequence of Nuclear receptor subfamily 1 group I member 2 (Homo sapiens) (O75469 whole entry, looked up, the tested form may be a part): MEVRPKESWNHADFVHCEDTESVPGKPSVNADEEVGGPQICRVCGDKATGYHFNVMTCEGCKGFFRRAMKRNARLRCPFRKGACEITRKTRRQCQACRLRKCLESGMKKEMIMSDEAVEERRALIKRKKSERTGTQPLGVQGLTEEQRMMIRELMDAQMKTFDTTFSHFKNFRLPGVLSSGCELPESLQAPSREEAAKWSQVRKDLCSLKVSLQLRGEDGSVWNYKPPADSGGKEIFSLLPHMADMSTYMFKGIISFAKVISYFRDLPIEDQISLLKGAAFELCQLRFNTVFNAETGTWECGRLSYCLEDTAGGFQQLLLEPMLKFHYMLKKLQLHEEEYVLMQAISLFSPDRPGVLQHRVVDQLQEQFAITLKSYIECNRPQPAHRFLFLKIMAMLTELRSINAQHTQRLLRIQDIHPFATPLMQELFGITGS
Procedure, shortened: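 HepG2 transfected (FuGene 6) with GAL4-UAS reporter units + PXR-Gal4 chimera; dosed 24 h. Total RNA → oligo(dT) RT → PCR → 6-FAM primer extension → HpaI cut → CE. Gain-of-signal vs DMSO.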

[5] = target: human RAR-related Orphan Receptor gamma (RORg), RORC (gene 6097) (UniProt P51449); test: ATG_RORg_TRANS: Attagene TRANS-FACTORIAL HepG2 Assay for human RAR-related Orphan Receptor gamma (RORg) (AID 2283011; active means hit-call score of the fitted dose curve at least 0.9, where 1 is the maximum)
Sequence of human RAR-related Orphan Receptor gamma (RORg), RORC (gene 6097) (P51449 whole entry, looked up, the tested form may be a part): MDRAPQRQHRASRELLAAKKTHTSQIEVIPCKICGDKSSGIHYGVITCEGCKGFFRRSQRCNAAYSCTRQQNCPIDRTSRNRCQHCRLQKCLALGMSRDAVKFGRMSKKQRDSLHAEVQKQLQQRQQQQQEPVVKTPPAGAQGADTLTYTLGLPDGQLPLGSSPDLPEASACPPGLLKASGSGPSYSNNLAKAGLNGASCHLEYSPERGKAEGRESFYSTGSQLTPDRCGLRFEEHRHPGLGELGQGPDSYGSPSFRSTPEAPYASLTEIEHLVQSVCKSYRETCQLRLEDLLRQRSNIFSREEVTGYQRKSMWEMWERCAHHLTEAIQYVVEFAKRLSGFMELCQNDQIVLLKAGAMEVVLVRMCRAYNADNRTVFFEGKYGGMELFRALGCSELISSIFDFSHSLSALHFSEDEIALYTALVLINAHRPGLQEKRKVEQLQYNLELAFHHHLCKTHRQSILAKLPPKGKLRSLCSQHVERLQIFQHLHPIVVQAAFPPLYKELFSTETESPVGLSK
Procedure, shortened: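 First, HepG2 liver cells were transfected with GAL4-UAS-driven reporter constructs and the RORg-Gal4 fusion. Next, they were treated with chemical for 24 h. Finally, reporter mRNA was quantified by RT-PCR and capillary electrophoresis, with upward activity fitted against DMSO.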

[6] = target: human Retinoid X Receptor beta (RXRb), RXRB (gene 6257) (UniProt P28702); test: ATG_RXRb_TRANS: Attagene TRANS-FACTORIAL HepG2 Assay for human Retinoid X Receptor beta (RXRb) (AID 2283013; active means hit-call score of the fitted dose curve at least 0.9, where 1 is the maximum)
Sequence of human Retinoid X Receptor beta (RXRb), RXRB (gene 6257) (P28702 whole entry, looked up, the tested form may be a part): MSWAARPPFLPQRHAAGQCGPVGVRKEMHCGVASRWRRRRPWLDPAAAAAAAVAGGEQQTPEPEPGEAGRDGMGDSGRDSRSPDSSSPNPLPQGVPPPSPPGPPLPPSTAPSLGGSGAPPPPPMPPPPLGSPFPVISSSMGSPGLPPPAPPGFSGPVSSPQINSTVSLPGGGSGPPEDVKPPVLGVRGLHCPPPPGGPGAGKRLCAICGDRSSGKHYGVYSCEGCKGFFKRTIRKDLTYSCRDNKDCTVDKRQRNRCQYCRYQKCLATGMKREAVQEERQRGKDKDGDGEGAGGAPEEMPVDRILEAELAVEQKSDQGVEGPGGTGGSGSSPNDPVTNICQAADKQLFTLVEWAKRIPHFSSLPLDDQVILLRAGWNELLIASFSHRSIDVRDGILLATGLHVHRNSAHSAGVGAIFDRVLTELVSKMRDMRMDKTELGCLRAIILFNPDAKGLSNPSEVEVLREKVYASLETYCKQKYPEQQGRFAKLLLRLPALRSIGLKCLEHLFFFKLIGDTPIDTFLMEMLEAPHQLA
Procedure, shortened: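 Readout is reporter transcript induction after 24 h dosing. It is measured by RT-PCR of total RNA followed by fluorescent capillary electrophoresis. HepG2 liver cells carry transfected multiple reporter units driven by an exogenous RXRb-Gal4 fusion; activity is relative to DMSO.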

[7] = read-out: Interleukin-1 alpha (IL1a), IL1A (gene 3552); test: BSK_BE3C_IL1a: BioMAP Diversity Plus: BE3C Assay for Interleukin-1 alpha (IL1a) Biomarker Activity (AID 2283016); details: primary human bronchial epithelial cells; actives raise or lower the signal
Procedure, shortened: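 IL-1a measured by ELISA after 24 h treatment of human primary bronchial epithelial cells, with gain or loss of signal fitted versus DMSO. Parallel cultures stained with SRB gauge overt cytotoxicity.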

[8] = read-out: Monocyte Chemoattractant Protein-1 (MCP1), CCL2 (gene 6347); test: BSK_3C_MCP1: BioMAP Diversity Plus: 3C Assay for Monocyte Chemoattractant Protein-1 (MCP1) Biomarker Activity (AID 2283017); details: primary human endothelial cells (HUVEC); actives raise or lower the signal
Procedure, shortened: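 ELISA read-out of MCP-1 from human umbilical vein endothelial cell cultures harvested 24 h post-dosing. Gain or loss of signal was fitted relative to DMSO.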

[9] = read-out: Monocyte Chemoattractant Protein-1 (MCP1), CCL2 (gene 6347); test: BSK_4H_MCP1: BioMAP Diversity Plus: 4H Assay for Monocyte Chemoattractant Protein-1 (MCP1) Biomarker Activity (AID 2283018); details: primary human endothelial cells (HUVEC); actives raise or lower the signal
Procedure, shortened: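 ELISA of MCP-1 (CCL2) 24 h after chemical dosing of HUVEC in the BioMAP 4H system. Gain or loss versus DMSO fitted; parallel SRB staining (560 nm) tracked overt cytotoxicity.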

[10] = read-out: Human Leukocyte Antigen - DR isotype (HLADR), HLA-DRA (gene 3122); test: BSK_3C_HLADR: BioMAP Diversity Plus: 3C Assay for Human Leukocyte Antigen - DR isotype (HLADR) Biomarker Activity (AID 2283019); details: primary human endothelial cells (HUVEC); actives raise or lower the signal
Procedure, shortened: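 ELISA readout of surface HLA-DR on human umbilical vein endothelium, taken 24 h after chemical treatment. Gain- and loss-of-signal were both fitted relative to DMSO.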

[11] = read-out: Interleukin-8 (IL8), CXCL8 (gene 3576); test: BSK_3C_IL8: BioMAP Diversity Plus: 3C Assay for Interleukin-8 (IL8) Biomarker Activity (AID 2283020); details: primary human endothelial cells (HUVEC); actives raise or lower the signal
Procedure, shortened: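 IL-8 was measured by ELISA in HUVEC cultures 24 h after chemical dosing, with gain or loss of signal fitted relative to DMSO. Parallel SRB total-protein staining tracked overt cytotoxicity.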

[12] = read-out: Monokine induced gamma interferon (MIG), CXCL9 (gene 4283); test: BSK_3C_MIG: BioMAP Diversity Plus: 3C Assay for Monokine induced gamma interferon (MIG) Biomarker Activity (AID 2283021); details: primary human endothelial cells (HUVEC); actives raise or lower the signal
Procedure, shortened: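 ELISA measurement of MIG in human umbilical vein endothelial cells 24 h after treatment. Cytotoxicity tracked by SRB staining in parallel cultures; gain or loss of signal fitted relative to DMSO.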

[13] = target: human Retinoic Acid Receptor gamma (RARg), RARG (gene 5916) (UniProt P13631); test: ATG_RARg_TRANS: Attagene TRANS-FACTORIAL HepG2 Assay for human Retinoic Acid Receptor gamma (RARg) (AID 2283009; active means hit-call score of the fitted dose curve at least 0.9, where 1 is the maximum)
Sequence of human Retinoic Acid Receptor gamma (RARg), RARG (gene 5916) (P13631 whole entry, looked up, the tested form may be a part): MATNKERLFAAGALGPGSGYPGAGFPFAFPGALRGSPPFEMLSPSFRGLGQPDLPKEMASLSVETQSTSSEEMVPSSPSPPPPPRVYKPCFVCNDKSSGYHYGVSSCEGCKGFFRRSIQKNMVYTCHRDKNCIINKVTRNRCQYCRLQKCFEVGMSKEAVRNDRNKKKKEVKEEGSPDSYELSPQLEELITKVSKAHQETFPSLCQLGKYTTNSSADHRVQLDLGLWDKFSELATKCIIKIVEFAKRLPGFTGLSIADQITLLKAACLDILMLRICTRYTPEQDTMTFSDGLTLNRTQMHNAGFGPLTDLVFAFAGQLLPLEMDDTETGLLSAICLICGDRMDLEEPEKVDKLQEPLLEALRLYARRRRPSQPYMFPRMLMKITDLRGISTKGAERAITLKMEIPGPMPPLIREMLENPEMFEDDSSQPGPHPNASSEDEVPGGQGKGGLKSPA
Procedure, shortened: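 Transactivation of exogenous RARg-Gal4 fusion measured as reporter transcript induction after 24 h in transfected HepG2 cells. RNA reverse-transcribed, amplified, fluorescently labeled and resolved by capillary electrophoresis; increase relative to DMSO.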

[14] = target: Retinoic acid receptor RXR-alpha (Homo sapiens) (UniProt P19793); test: ATG_RXRa_TRANS: Attagene TRANS-FACTORIAL HepG2 Assay for human Retinoid X Receptor alpha (RXRa) (AID 2283012; active means hit-call score of the fitted dose curve at least 0.9, where 1 is the maximum)
Sequence of Retinoic acid receptor RXR-alpha (Homo sapiens) (P19793 whole entry, looked up, the tested form may be a part): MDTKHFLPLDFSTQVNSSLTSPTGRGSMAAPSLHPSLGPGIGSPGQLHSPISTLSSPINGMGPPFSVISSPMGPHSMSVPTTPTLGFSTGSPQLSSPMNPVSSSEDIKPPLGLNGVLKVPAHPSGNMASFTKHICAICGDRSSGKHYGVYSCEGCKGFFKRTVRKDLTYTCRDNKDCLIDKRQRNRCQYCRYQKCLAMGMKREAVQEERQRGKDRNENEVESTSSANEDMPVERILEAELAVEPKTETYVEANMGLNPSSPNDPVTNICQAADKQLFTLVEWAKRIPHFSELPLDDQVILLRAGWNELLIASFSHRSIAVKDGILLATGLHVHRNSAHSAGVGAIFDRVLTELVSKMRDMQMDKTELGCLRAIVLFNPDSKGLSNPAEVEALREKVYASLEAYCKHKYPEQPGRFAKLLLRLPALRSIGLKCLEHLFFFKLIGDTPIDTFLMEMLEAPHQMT
Procedure, shortened: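 TRANS format reporting activity of exogenous RXRa-Gal4 chimera in transiently transfected HepG2, 24 h exposure. Reporter transcripts quantified by RT-PCR with capillary electrophoresis, with gain of signal scored relative to DMSO.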

[15] = target: human Thyroid Receptor alpha (THRa1), THRA (gene 7067) (UniProt P10827); test: ATG_THRa1_TRANS: Attagene TRANS-FACTORIAL HepG2 Assay for human Thyroid Receptor alpha (THRa1) (AID 2283014; active means hit-call score of the fitted dose curve at least 0.9, where 1 is the maximum)
Sequence of human Thyroid Receptor alpha (THRa1), THRA (gene 7067) (P10827 whole entry, looked up, the tested form may be a part): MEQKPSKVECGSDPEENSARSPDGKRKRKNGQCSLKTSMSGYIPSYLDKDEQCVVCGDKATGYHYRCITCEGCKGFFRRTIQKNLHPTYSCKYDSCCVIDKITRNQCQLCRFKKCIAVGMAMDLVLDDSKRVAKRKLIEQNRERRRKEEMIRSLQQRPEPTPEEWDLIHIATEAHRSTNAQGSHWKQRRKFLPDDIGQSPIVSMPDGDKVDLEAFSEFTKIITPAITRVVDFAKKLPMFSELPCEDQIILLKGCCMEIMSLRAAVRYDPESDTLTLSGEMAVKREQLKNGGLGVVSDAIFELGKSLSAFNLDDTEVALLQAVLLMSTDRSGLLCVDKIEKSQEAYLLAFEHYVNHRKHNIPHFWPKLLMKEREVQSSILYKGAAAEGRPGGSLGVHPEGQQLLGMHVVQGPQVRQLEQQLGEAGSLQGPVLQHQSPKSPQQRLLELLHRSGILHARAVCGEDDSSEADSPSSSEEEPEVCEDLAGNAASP
Procedure, shortened: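 Reporter transcript induction, read by capillary electrophoresis of 6-FAM-labelled RT-PCR products, reflects activity of a transfected THRa1-Gal4 fusion in HepG2 liver cells. Cells were dosed for 24 h; activity was fitted in the positive direction against DMSO.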

[16] = target: human Vitamin D Receptor (VDR), VDR (gene 7421) (UniProt P11473); test: ATG_VDR_TRANS: Attagene TRANS-FACTORIAL HepG2 Assay for human Vitamin D Receptor (VDR) (AID 2283022; active means hit-call score of the fitted dose curve at least 0.9, where 1 is the maximum)
Procedure, shortened: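 Steps: transfect HepG2 with GAL4-UAS-driven reporter constructs; dose compounds 24 h; isolate RNA, reverse-transcribe, PCR-amplify with 6-FAM-labelled primer extension and HpaI digestion; quantify fragments by capillary electrophoresis relative to DMSO.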

[17] = target: human RAR-related Orphan Receptor beta (RORb), RORB (gene 6096) (UniProt Q92753); test: ATG_RORb_TRANS: Attagene TRANS-FACTORIAL HepG2 Assay for human RAR-related Orphan Receptor beta (RORb) (AID 2283010; active means hit-call score of the fitted dose curve at least 0.9, where 1 is the maximum)
Sequence of human RAR-related Orphan Receptor beta (RORb), RORB (gene 6096) (Q92753 whole entry, looked up, the tested form may be a part): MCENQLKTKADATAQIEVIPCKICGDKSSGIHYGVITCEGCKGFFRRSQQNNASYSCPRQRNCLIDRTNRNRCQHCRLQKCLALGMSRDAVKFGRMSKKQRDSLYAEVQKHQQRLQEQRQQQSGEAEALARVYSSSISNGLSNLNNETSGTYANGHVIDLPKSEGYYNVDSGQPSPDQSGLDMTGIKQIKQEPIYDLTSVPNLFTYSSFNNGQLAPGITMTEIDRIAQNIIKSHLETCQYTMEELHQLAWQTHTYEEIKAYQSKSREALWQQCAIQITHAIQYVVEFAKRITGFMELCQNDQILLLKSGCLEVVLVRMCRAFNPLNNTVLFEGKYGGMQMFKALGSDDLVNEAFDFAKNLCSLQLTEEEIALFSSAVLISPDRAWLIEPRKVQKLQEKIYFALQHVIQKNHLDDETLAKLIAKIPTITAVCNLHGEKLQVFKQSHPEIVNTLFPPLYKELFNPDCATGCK
Procedure, shortened: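 Read-out is reporter mRNA induction, quantified by RT-PCR with fluorescent capillary electrophoresis, 24 h post-dose in transiently transfected HepG2 expressing exogenous NR-Gal4 chimera. Activity fitted upward versus DMSO.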

[18] = read-out: E-selectin (Homo sapiens) (UniProt P16581); test: BSK_3C_Eselectin: BioMAP Diversity Plus: 3C Assay for Eselectin Biomarker Activity (AID 2283015); details: primary human endothelial cells (HUVEC); actives raise or lower the signal
Procedure, shortened: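 ELISA read-out of E-selectin on endothelial monolayers after 24 h chemical treatment. Human umbilical vein primary cells served as the system, with DMSO defining baseline activity for bidirectional fitting.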

[19] = target: human Retinoic Acid Receptor beta (RARb), RARB (gene 5915) (UniProt P10826); test: ATG_RARb_TRANS: Attagene TRANS-FACTORIAL HepG2 Assay for human Retinoic Acid Receptor beta (AID 2283004; active means hit-call score of the fitted dose curve at least 0.9, where 1 is the maximum)
Sequence of human Retinoic Acid Receptor beta (RARb), RARB (gene 5915) (P10826 whole entry, looked up): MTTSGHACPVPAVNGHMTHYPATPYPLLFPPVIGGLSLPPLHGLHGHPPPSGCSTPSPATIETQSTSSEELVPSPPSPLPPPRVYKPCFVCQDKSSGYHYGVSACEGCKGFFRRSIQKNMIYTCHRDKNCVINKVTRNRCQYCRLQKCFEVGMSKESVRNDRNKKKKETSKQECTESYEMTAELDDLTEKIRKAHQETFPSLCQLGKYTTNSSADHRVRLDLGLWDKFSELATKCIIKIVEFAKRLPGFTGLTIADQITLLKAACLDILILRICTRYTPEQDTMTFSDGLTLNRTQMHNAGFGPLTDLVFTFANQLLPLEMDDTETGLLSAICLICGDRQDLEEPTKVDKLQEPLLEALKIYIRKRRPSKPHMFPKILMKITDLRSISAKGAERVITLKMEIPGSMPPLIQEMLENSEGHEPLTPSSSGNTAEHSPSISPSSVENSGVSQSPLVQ
Procedure, shortened: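 Transient transfection of HepG2 with multiple reporter units → chemical dosing, 24 h → total RNA isolation → RT with oligo(dT) → reporter-specific PCR, 6-FAM primer extension, HpaI digest → capillary electrophoresis. Positive direction vs DMSO control.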

[20] = target: Retinoic acid receptor alpha (Homo sapiens) (UniProt P10276); test: ATG_RARa_TRANS: Attagene TRANS-FACTORIAL HepG2 Assay for human Retinoic Acid Receptor alpha (RARa) (AID 2283005; active means hit-call score of the fitted dose curve at least 0.9, where 1 is the maximum)
Procedure, shortened: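 HepG2 cells transiently transfected with multiple reporter units expressing chimeric RARα-GAL4 fusion, with GAL4-UAS-driven reporters. After 24 h compound exposure, reporter mRNA induction quantified by RT-PCR and capillary electrophoresis with fluorescent labeling; gain-of-signal fitted relative to DMSO control.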

Measured: AC50

Sequence of E-selectin (Homo sapiens) (P16581 whole entry, looked up): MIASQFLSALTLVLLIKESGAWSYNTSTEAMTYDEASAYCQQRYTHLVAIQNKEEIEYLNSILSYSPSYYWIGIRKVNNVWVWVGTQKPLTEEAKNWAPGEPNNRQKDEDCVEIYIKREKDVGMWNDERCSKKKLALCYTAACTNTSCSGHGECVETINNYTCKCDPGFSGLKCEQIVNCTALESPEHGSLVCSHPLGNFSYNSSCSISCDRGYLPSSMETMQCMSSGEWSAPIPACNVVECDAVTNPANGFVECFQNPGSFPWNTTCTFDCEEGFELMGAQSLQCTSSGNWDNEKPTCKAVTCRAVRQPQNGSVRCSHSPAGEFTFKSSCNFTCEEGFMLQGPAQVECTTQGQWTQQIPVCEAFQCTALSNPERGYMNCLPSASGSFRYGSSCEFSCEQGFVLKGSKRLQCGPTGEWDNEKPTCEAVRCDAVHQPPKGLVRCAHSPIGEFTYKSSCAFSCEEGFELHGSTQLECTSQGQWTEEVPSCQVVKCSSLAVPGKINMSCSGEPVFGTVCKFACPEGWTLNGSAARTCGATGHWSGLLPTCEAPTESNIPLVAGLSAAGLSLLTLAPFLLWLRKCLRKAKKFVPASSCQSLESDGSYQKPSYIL

CCOC(=O)C(SP(=S)(OC)OC)c1ccccc1 (stereo not given)
active: [2] 14.9 µM | [3] 70.8 µM | [4] 3.52 µM | [6] 32.2 µM | [8] 3.97 µM | [9] 3.97 µM | [10] 31.8 µM
inactive: [1] | [5] | [7] | [11] | [12]

Cc1cc(C(C)(C)c2ccc(O)c(C)c2)ccc1O
inactive: [1] | [13] | [5] | [14] | [15] | [16]
active: [2] 14.3 µM | [3] 5.48 µM | [4] 3.26 µM | [7] 15.7 µM | [8] 19.3 µM | [9] 12.5 µM | [10] 14.7 µM | [11] 18.2 µM

O=C1C=CC(=O)c2ccccc21
inactive: [4] | [17] | [5] | [14] | [6] | [15] | [16]
active: [1] 5.9 µM | [2] 0.46 µM | [3] 5.98 µM | [18] 4.15 µM | [7] 3.75 µM | [8] 3.04 µM | [9] 1.45 µM | [10] 2.14 µM | [11] 5.23 µM

c1ccc(-c2cccc(-c3ccccc3)c2)cc1
inactive: [1] | [3] | [17] | [14] | [15]
active: [2] 13.2 µM | [4] 11.5 µM | [6] 7.98 µM | [7] 11.6 µM | [8] 12.4 µM | [9] 5.91 µM | [10] 9.9 µM | [11] 7.45 µM

CC(C)O.CC(C)O.OCCN(CCO)CCO.OCCN(CCO)CCO.[Ti]
inactive: [1] | [19] | [2] | [4] | [17] | [14] | [6] | [15] | [7] | [8] | [9] | [10] | [11] | [12]

Nc1c(Oc2ccccc2)cc(O)c2c1C(=O)c1ccccc1C2=O
active: [4] 3.13 µM | [6] 17.4 µM
inactive: [1] | [19] | [20] | [2] | [13] | [17] | [5] | [14] | [15] | [18] | [7] | [8] | [9] | [10] | [11] | [12]

Oc1cccc(-c2ccccc2)c1
inactive: [1] | [19] | [5] | [14] | [15] | [7] | [11]
active: [2] 27.2 µM | [3] 34.6 µM | [4] 26.1 µM | [6] 36.6 µM | [8] 30.6 µM | [9] 20 µM | [10] 32.9 µM

C=CC(Cl)CCl (stereo not given)
inactive: [1] | [20] | [2] | [13] | [17] | [14] | [18] | [8] | [9] | [10] | [11] | [12]
active: [4] 27.2 µM | [7] 0.14 µM
